Out of some 360,000 compounds screened, about 17,000 (4.7%) were called active. Not shown: some 5% with an inconclusive outcome. The entries come from a sample that favours actives as a whole. A number with no mark means an inactive call. No stated cut-off is given here; in the data, active means activity change below about -50%; inconclusive means mostly about -30% to -49%; inactive means weaker than that.
On the % scale 0 is the no-effect control and ±100 the full control effect.

The assay in a line: qHTS for Inhibitors of Inflammasome Signaling: IL-1-beta AlphaLISA Primary Screen. The settings on record: THP-1 LPS/ATP IL-1B secretion, 16 h; at 57.5 µM, stronger effect = lower value. An outline of the steps:
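Secreted IL-1B measured by AlphaLISA bead assay after 16 h compound exposure of THP-1 cells; compounds (final up to 57.5 uM) added 1 h before LPS (250 ng/mL) and ATP (1.25 mM) stimulation; lower signal means less secretion.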
Turning to `CCCCCCC(=O)Nc1nc(C)c(-c2csc(Nc3cccc(OC)c3)n2)s1`, the activity change is -17.4%. Next, `O=C1CCCC2=C1C(c1ccccc1)n1c(s/c(=C/c3cccc(F)c3)c1=O)=N2` (stereo not drawn): 2.6%; `CC1(C)CN(Cc2cccnc2)C(=O)[C@H]1CC(=O)Nc1ccc(Br)cc1`: 24.4%. Next, `O=[N+]([O-])c1ccc(C=Nc2ccc(Cl)cc2Cl)s1`: -106% (active).

Regarding `CCOc1ccc(S(=O)(=O)Nc2nccs2)cc1`, the activity change is -1.81%.

For `CCOC(=O)N(Cc1ccccc1)C1CC1`, the activity change was 8.58%.

With `O=C1C2C3C=CC(C4CC34)C2C(=O)N1/N=C/c1ccc(-c2ccccc2[N+](=O)[O-])o1` (stereo not drawn), the activity change was 5.29%. Next, `Cc1ccc(C(O)c2ncc(-c3ccccc3F)[nH]2)cc1F` (stereo not drawn): 0.413%. As for `CCOc1ccc(NC(=O)c2ccccc2NS(C)(=O)=O)cc1`, the activity change is -7.57%. The result for `Cc1cccn2c(=O)c3cc(C(=O)NC4CCCCC4)sc3nc12` reads -16.1%. Take `FC(F)(F)c1ccccc1Cc1c(-c2ccccc2)nc2c3ccccc3ccn12`: the activity change was 14.3%. The result for `Cc1ccc(Cc2c(-c3ccccc3)nc3ccc(Cl)cn23)cc1` reads 1.06%. Consider `CCCOc1ccc(C(=O)CCC(=O)OC(C)C(=O)Nc2ccc(NC(C)=O)cc2)cc1` (stereo not drawn), for which the activity change was 10.1%. The result for `CC(=O)N/C(=C\c1ccc(F)cc1)C(=O)NC(Cc1ccccc1)C(=O)O` (stereo not drawn) reads 41.6%; that for `CC12c3ccccc3C(c3ccccc31)C1C(=O)N(Cc3cccnc3)C(=O)C12` (stereo not drawn), -50.6% (active); that for `Cc1cccc(C)c1NC(=O)C(c1cccc2ccccc12)n1c(=O)c(-c2ccco2)nc2ccccc21` (stereo not drawn), 7.42%. Regarding `CN(C)CCNC(=O)c1ccc(Cl)c2cc3ccccc3nc12`, the activity change is -112% (active). Next, `OCCC#Cc1ccc(N2C(c3ccsc3)=Cc3ccc(F)cc3C2c2c[nH]c3ccccc23)cc1` (stereo not drawn): -15.9%. The result for `CC1CCCCC1NC(=O)/C(C#N)=C/C=C/c1ccccc1[N+](=O)[O-]` (stereo not drawn) reads -103% (active); that for `COc1cccc(CN(C)CC(=O)Nc2ccccc2C(=O)Nc2ccccc2)c1`, 58.1%; that for `Cc1cccc(C)c1-n1nnnc1C(CCc1ccccc1)N1CCN(C/C=C/c2ccccc2)CC1` (stereo not drawn), -7.14%.

Take `CC1(C(=O)NCc2ccccc2)CN(S(C)(=O)=O)CC(=O)N1CC(F)(F)F` (stereo not drawn): the activity change was 30.7%. The result for `O=C1N=C(N2CCc3ccccc3C2)S/C1=C\c1ccc(O)cc1` reads -63.2% (active). The result for `O=C(Nc1ccc(N2CCCC2=O)cc1)c1cncc(Br)c1` reads 1.56%; that for `COC(=O)c1ccc(CNC(=O)Cn2cc(C)c(=O)[nH]c2=O)cc1`, 15.5%; that for `Cc1ccc(C)c(OCCC(=O)OCC(=O)N2CCN(c3ccccc3)CC2)c1`, -2.33%. `COc1ccc(C2Nc3ccccc3C(=O)N2c2ccc(F)cc2)cc1Cn1nnc2ccccc21` (stereo not drawn): the activity change is -12.7%. For the compound `CC1=C(C(=O)N2CCOCC2)CC(CC(=O)NCc2ccco2)C(=O)N1Cc1ccc(F)cc1` (stereo not drawn), the activity change was 17.5%. Next, `O=C(COC(=O)c1cccc(Cl)c1Cl)NC1CCCCCC1`: 4.38%; `S=C(c1ccc(-c2ccccc2)o1)N1CCCCC1`: -56.6% (active). Turning to `C=CC[n+]1c(-c2ccc(C)cc2)csc1NNC(=O)Nc1ccccc1`, the activity change is -79.2% (active).

With `CN1C[C@@H](CO)O[C@@H](n2cnc3c(N4CCN(CCO)CC4)ncnc32)C1`, the activity change was 23.3%. The result for `CCOCCCn1c(NN)nc2ccccc2c1=O` reads -13.8%. Next, `CCCCCCN1C[C@H](O)[C@@H](n2cc(C3CC3)nn2)C[C@@H]1c1ccc(Cl)cc1`: 82%; `Cc1c(C#N)c(NC(=O)c2ccccc2)n(Cc2ccccc2)c1C`: -78.4% (active). Next, `CN(C)C(=S)N=c1ssc(=S)n1Cc1ccco1`: 1.33%; `O=C(CCNC(=O)c1ccccc1Cl)NCc1ccco1`: 2.08%. On to `CN(C)C(CNC(=O)c1cccc(S(=O)(=O)N2CCc3ccccc3C2)c1)c1ccccc1` (stereo not drawn), for which the activity change is -16.7%. On to `CCC1NC(=O)c2cccnc2-n2c1nc1ccc(C)cc1c2=O` (stereo not drawn), for which the activity change was -3.64%.

As to `COc1ccc(CNC(=O)COC(=O)C(CCSC)N2C(=O)c3ccccc3C2=O)cc1` (stereo not drawn), the activity change was 5%. The result for `C[C@@H]1CN([C@@H](C)CO)S(=O)(=O)c2ccc(-c3ccc(C(=O)N(C)C)cc3)cc2O[C@@H]1CN(C)Cc1ccccc1C(=O)O` reads 23.1%. The result for `CC(=O)c1ccc(NC(=O)c2sc3nc4n(c(=O)c3c2C)CCCCC4)cc1` reads -59.8% (active); that for `O=C(CCCOc1ccc(Cl)cc1Cl)NNC(=O)C1CCC1`, -7.73%; that for `CCN(CC)CCn1c2c(c(SCC(=O)Nc3nc4ccccc4s3)nc1=O)CCCC2`, -96.2% (active). Next, `O=C1c2ccncc2C(=O)N1C1CCCCC1`: -1.14%; `CCc1nc(SCC(=O)NNC(=O)c2ccc(C)cc2)c2ccccc2n1`: -0.629%. Turning to `CC(C)c1cc(C(=O)N(C)C2CCCN(Cc3ccccc3F)C2)n(C)n1` (stereo not drawn), the activity change was 41.9%.

As to `O=C1CCCN1CCCNC(=S)Nc1ccc(F)c(Cl)c1`, the activity change was 4.41%. Regarding `Nc1nc2ncccn2c1-c1ccccc1`, the activity change was 18.6%. The result for `CC(C)C[C@H]1CN([C@@H](CC(C)C)CN2CCC[C@@H]2CN2C(=O)C(=O)NC[C@@H]2Cc2ccccc2)C(=O)C(=O)N1CCc1ccccc1` reads -63.4% (active); that for `COc1ccc(CCn2c(=N)c(C(=O)NCC3CCCO3)cc3c(=O)n4cccc(C)c4nc32)cc1OC` (stereo not drawn), -11.6%. Consider `CC(C)(C)n1nnnc1C(c1ccc2ncccc2c1)N1CCSCC1` (stereo not drawn), for which the activity change is -23.4%. The result for `Brc1c(CSc2nncc3ccccc23)nc2ccccn12` reads -74% (active). Next, `CCCCCNC(=O)C(c1ccc(OC)cc1)n1c(=O)c(-c2ccccc2)nc2ccccc21` (stereo not drawn): -10.4%; `NC(CSC(c1ccccc1)(c1ccccc1)c1ccc(-c2ccccc2)cc1)C(=O)O` (stereo not drawn): 1.83%. As for `CC1(C)C(=O)Nc2ccccc2N1C(=O)COC(=O)Cn1cnc2ccccc2c1=O`, the activity change was 7.25%.

Regarding `O=C1C(=O)N(CC2COc3ccccc3O2)c2ccccc21` (stereo not drawn), the activity change was 11.2%.

As for `CCN(CC)CCNC(=O)c1ccc(NC(=O)c2c(F)cccc2Cl)cc1`, the activity change was -73.3% (active).

The values above are taken from PubChem BioAssay AID743279 (National Center for Advancing Translational Sciences (NCATS), 2014).
